“And” between values parts separate entries of the source, which are not always exact repeats. Equal values may be shown once. Screen size: about 240,000 compounds; about 1,300 (0.54%) were called active. Inconclusive results (about 1%) are left out. The call rests on the fitted dose curve; in most records, active means well fitted inhibition curve with a large enough effect; inconclusive means small, poorly fitted or top-dose-only effect; inactive means flat fitted curve, though single readings scatter. For the sample, actives were picked, then their nearest neighbours and some compounds at random. More than one record can exist for a structure, and the calls need not agree.
The molecules below were run against ATP-dependent DNA helicase Q1 (Homo sapiens) (UniProt P46063) (assay: qHTS Assay for Inhibitors of RecQ-Like Dna Helicase 1 (RECQ1)). Conditions: RECQ1 DNA unwinding, red fluorescence kinetic read; series mostly up to 57.3 µM; activity, negative = inhibition: at the top concentration.
ATP-dependent DNA helicase Q1 (Homo sapiens), sequence (P46063 whole entry, looked up): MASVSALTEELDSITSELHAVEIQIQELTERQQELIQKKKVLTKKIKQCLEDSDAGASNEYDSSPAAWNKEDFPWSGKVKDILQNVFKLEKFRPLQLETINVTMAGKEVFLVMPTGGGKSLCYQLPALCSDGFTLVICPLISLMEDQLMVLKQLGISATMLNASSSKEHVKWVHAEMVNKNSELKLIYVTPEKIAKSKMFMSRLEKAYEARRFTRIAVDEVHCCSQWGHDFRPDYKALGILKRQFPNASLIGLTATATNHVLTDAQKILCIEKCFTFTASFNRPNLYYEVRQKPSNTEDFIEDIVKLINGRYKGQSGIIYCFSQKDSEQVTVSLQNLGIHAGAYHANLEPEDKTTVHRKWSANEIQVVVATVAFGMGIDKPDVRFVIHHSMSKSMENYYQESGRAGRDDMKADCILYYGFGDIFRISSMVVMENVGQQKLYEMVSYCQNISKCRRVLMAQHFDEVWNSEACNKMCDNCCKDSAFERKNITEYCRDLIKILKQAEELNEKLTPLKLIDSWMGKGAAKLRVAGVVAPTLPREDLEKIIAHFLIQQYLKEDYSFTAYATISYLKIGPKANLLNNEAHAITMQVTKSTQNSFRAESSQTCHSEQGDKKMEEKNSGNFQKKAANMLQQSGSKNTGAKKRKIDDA
Text: Survival of cells and the faithful propagation of the genome depend on elaborate mechanisms of detecting and repairing DNA damage. Treatment of advanced cancer relies on radiation therapy or chemotherapy, which kill cancer cells by causing extensive DNA damage. It is often found, that cancer cells develop resistance to therapy through enhanced activity of DNA repair functions; this has led to an increased interest in developing drugs that interfere with DNA repair, which could sensitize cancer cells to conventional therapy.
This validation qHTS assay pertains to human RECQ1, which is important in resolving abnormal DNA structures formed during replication or homologous recombination. Shutting down the expression of RECQ1 leads to chromosomal instability and higher radiation sensitivity in cultured cells.
The validation assay was a fluorescence quenching based kinetic qHTS for RECQ1 Helicase DNA unwinding. The activity was measured as ATP-dependent separation of a 20-bp DNA duplex extended by 30-nt single-stranded tails (forked duplex). The forked DNA substrate was tagged with rhodamine fluorophore (carboxytetramethyl rhodamine, TAMRA) and BHQ-2 (Black Hole Quencher 2) dark quencher. Strand separation results in an increase in the fluorescence of TAMRA (excitation 525 nm, emission 598 nm). This substrate construct operates in a red-shifted region where very few compound library members have been noted to fluoresce (PubChem AIDs 593 and 594). An additional feature of the assay is the inclusion of 2.5 ug/ml poly (dIdC), to reduce interference by compounds such as DNA intercalators, a major source of false inhibitors.
Opher Gileadi, Structural Genomics Consortium, University of Oxford
Screening Center PI: Austin, C.P.
Screening Center: NIH Chemical Genomics Center [NCGC]
Three uL of reaction buffer (25 mM Tris-HCl (pH 8.0), 5 mM NaCl, 2 mM MgCl2, 1mM DTT, 0.01% Tween- 20, and 2.5 ug/ml poly(dI-dC), including enzyme (50 nM RECQ1T1), were dispensed into a 1536-well Greiner black assay plate via solenoid-valve based nanoliter dispensers. Compounds (23 nl each in columns 5-48) and control (23 nl each in column 2 as dose-response) were transferred via a Kalypsys pintool equipped with a 1536-pin array. The plates were incubated for 15 min at room temperature, and then 1 ul of substrates (200 nM DNA and 2 mM ATP, final concentrations) was added to start the reaction. The plate was transferred into a ViewLux high-throughput CCD imager where the reaction progress was measured in a discontinuous kinetic mode (two reads spaced 2 hours apart, with intermediate room temperature incubation of the covered assay plate) by using standard red-fluorescence optics (excitation filter 525 nm, emission filter 598 nm). Enzyme-free and vehicle (DMSO) controls were included for signal normalization.
Further: nearly all actives have a fitted effect of over 30% in size.
Potency means the concentration at half of the fitted maximal effect.
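Wherever activity, negative = inhibition is given: plate controls were vehicle for no effect and no enzyme for full effect.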

| Structure (SMILES) | Potency | activity, negative = inhibition | outcome |
| --- | --- | --- | --- |
| O=C1NC(=O)N(Cc2ccco2)C(=O)/C1=C\c1ccc(-c2ccc(F)cc2)o1 | 25.1 µM (active) |  |  |
| O=C1NC(=O)N(CCc2ccc(F)cc2)C(=O)/C1=C/C=C/c1ccccc1 |  | -7.01% (inactive) |  |
| CC(C)CC(C)Nc1ccc(Nc2ccccc2)cc1 (stereo unspecified) |  | -4.48% (inactive) |  |
| N#CC(C#N)=Cc1cc(O)c(O)c([N+](=O)[O-])c1 | 31.6 µM (active) |  |  |
| CCN(CC)c1nc(C)cc(OP(=S)(OC)OC)n1 |  | -4.04% (inactive) |  |
| CC(C)(C)c1ccc(CN2C(=O)CN=C(c3ccccc3)c3ccccc32)cc1 |  |  | inactive |
| O=C1CC(=O)N(Cc2ccccc2)C(=O)N1CCCCCCN1C(=O)CC(=O)N(Cc2ccccc2)C1=O | 7.94 µM (active) |  |  |
| O=C(CN1CCCC1=O)NCCc1ccccc1 |  | 3.98% (inactive) |  |
| CO[C@H]1[C@@H](O)[C@@H](C)O[C@H](O[C@H]2[C@H](Oc3cccc4c(O)c5c(=O)oc6ccc(C)c7c(=O)oc(c34)c5c67)O[C@H](C)[C@H](O)[C@@H]2O)[C@@H]1O |  | -27% (inactive) |  |
| Cc1c(C(=O)O)cccc1-n1c(C)cc(/C=C2\C(=O)NC(=O)N(c3ccc4c(c3)OCO4)C2=O)c1C |  | -6.31% (inactive) |  |
| COc1cccc(N2C(=O)NC(=O)/C(=C\c3ccc([N+](=O)[O-])s3)C2=O)c1 | 22.4 µM (active) |  |  |
| CCCCCCCCCCCCN=C(N)N |  | -3.44% (inactive) |  |
| CCCN(C/C=C/I)C1CCc2ccc(O)cc2C1 (stereo unspecified) |  | 16.7% (inactive) |  |
| ClCCBr |  | -7.43% (inactive) |  |
| CC(C)(Cc1c[nH]c2ccc(Cl)cc12)NCCOc1ccccc1OCC1CC1 | inactive |  |  |
| CC(=O)[O][Sn]([c]1ccccc1)([c]1ccccc1)[c]1ccccc1 |  | -18.8% (inactive) |  |
| CN(C)C[C@H]1CCCC[C@]1(O)c1cccc(O)c1 |  | -4.76% (inactive) |  |
| O=C(OCC1O[C@@H](OC(=O)c2cc(O)c(O)c(O)c2)[C@@H](OC(=O)c2cc(O)c(O)c(O)c2)[C@@H](OC(=O)c2cc(O)c(O)c(O)c2)[C@@H]1OC(=O)c1cc(O)c(O)c(O)c1)c1cc(O)c(O)c(O)c1 (stereo partly specified) | 0.112 µM (active) |  |  |

| Structure (SMILES) | Potency | activity, negative = inhibition | outcome |
| --- | --- | --- | --- |
| C=CCN1CCC2(C)c3cc(O)ccc3CC1[C@@H]2C (stereo partly specified) |  | -14.3% (inactive) |  |
| CC(C)(C)C(O)(CCc1ccc(Cl)cc1)Cn1cncn1 (stereo unspecified) |  | -5.08% (inactive) |  |
| O=C1CCc2cccc3c2N1CC3 |  | -9.06% (inactive) |  |
| C[C@@H]1C[C@H]2CC[C@H](O2)[C@H](C)C(=O)O[C@@H](C)C[C@@H]2CC[C@@H](O2)[C@@H](C)C(=O)O[C@H](C)C[C@H]2CC[C@H](O2)[C@H](C)C(=O)O[C@@H](C)C[C@@H]2CC[C@@H](O2)[C@@H](C)C(=O)O1 |  | -2.94% (inactive) |  |
| Nc1ccc(-c2ccc(N)c(N)c2)cc1N |  | -4.18% (inactive) |  |
| CC[C@]1(O)C(=O)OCc2c1cc1n(c2=O)Cc2cc3ccccc3nc2-1 |  | -18.3% (inactive) |  |
| CC[N+](C)(CC)CCC[n+]1c(-c2ccccc2)c2cc(N)ccc2c2ccc(N)cc21 | 11.2 µM (active) and 35.5 µM (active) |  |  |
| C[C@H]1C/C=C/[C@@H]2[C@@H]3O[C@]3(C)[C@@H](C)[C@H]3[C@H](Cc4ccccc4)NC(=O)[C@]32OC(=O)O/C=C/[C@](C)(O)C1=O |  | 6.24% (inactive) |  |
| CN(C)[C@@H]1C(=O)C(C(N)=O)=C(O)[C@@]2(O)C(=O)C3=C(O)c4c(O)cccc4[C@@](C)(O)C3CC12 (stereo partly specified) |  | -0.266% (inactive) |  |
| N#CCCCl | inactive |  |  |
| N#Cc1cc(Br)c(O)c(Br)c1 |  | 15.8% (inactive) |  |
| CCCCC#N |  | 11.1% (inactive) |  |
| CC(C)(c1ccc(OC[C@@H]2CO2)cc1)c1ccc(OC[C@H]2CO2)cc1 |  | -8.34% (inactive) |  |
| CO[C@@H]1C[C@@H](C[C@H]2CC[C@H](C)[C@@H]([C@@H](C)C(=O)O)O2)O[C@]2(O[C@](C)([C@H]3CC[C@@](C)(C4OC([C@H]5O[C@@](O)(CO)[C@H](C)C[C@@H]5C)C[C@@H]4C)O3)C[C@H]2C)[C@@H]1C (stereo partly specified) |  |  | inactive |
| C[C@]12O[C@H](C[C@@]1(O)C(=O)O)n1c3ccccc3c3c4c(c5c6ccccc6n2c5c31)CNC4=O |  | -8.07% (inactive) |  |
| CN[C@@H]1C[C@H]2O[C@@](C)([C@@H]1OC)n1c3ccccc3c3c4c(c5c6ccccc6n2c5c31)C(=O)NC4 | 35.5 µM (active) |  | inactive [at 11.5 µM] |
| COc1ccc2[nH]cc(CCNCc3ccc(Br)cc3)c2c1 |  | -1.04% (inactive) |  |
